Several values for one entry are separate records, joined by “and”; a condition that tells them apart may be missing. Identical values can stand only once. Records with an inconclusive call do not appear. Entries that show only a call come without a potency. Where a structure was tested more than once in an assay, its records may differ in their call. Activity calls are given as the source filed them. Calls come from the whole dose curve; as a rule, active = well fitted curve in the direction sought with a large enough effect; inconclusive = small, poorly fitted or top-dose-only effect, or another doubt; inactive = no such curve, though single readings can be large; an effect the other way counts as inactive or inconclusive.
Tests used:
[1] = tested on: MCC-13; assay: qHTS assay to identify novel small-molecules to repurpose for Merkel cell carcinoma treatment (AID 1296009); details: MCC and control cell lines, CellTiter-Glo viability, 72 h; series mostly up to 46 µM; note: nearly all actives have a fitted effect of over 60% in size; note: potency is the fitted concentration of half-maximal effect
Outline: (§1)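 Cells exposed to NPC (8-point) and MIPE (11-point) compound dilutions for 72 hr at 37 degree celsius; viability read by CellTiter-Glo luminescence, normalized to no-cell and DMSO in-plate controls.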

[2] = tested on: MCC-26; assay: as above; details: MCC and control cell lines, CellTiter-Glo viability, 72 h; series mostly up to 46 µM
Outline: as §1

[3] = tested on: MKL-1; assay: as above; details: MCC and control cell lines, CellTiter-Glo viability, 72 h; series mostly up to 46 µM
Outline: as §1

[4] = tested on: MKL-2; assay: as above; details: MCC and control cell lines, CellTiter-Glo viability, 72 h; series mostly up to 46 µM
Outline: as §1

[5] = tested on: NIH3T3; assay: as above; details: MCC and control cell lines, CellTiter-Glo viability, 72 h
Outline: as §1

[6] = tested on: UISO; assay: as above; details: MCC and control cell lines, CellTiter-Glo viability, 72 h; series mostly up to 46 µM
Outline: as §1

[7] = tested on: WaGa; assay: as above; details: MCC and control cell lines, CellTiter-Glo viability, 72 h; series mostly up to 46 µM
Outline: as §1

[8] = tested on: C33A; assay: Primary qHTS to identify gynecologic anti-cancer compounds using libraries of approved drugs and bioactive compounds (AID 1345084); details: Gynecologic cancer cell panel viability, ATPlite luminescence, 48 h; series mostly up to 57.5 µM; note: nearly all actives have a fitted effect of over 55% in size
Outline: (§2)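 Cells, 1,000 per well, plated 16 h, then exposed 48 h at 37 C to compounds. Viability by ATPlite luminescence after 15 min at room temperature.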

[9] = tested on: CAOV3; assay: as above; details: Gynecologic cancer cell panel viability, ATPlite luminescence, 48 h; series mostly up to 57.5 µM
Outline: as §2

[10] = tested on: CASKI; assay: as above; details: Gynecologic cancer cell panel viability, ATPlite luminescence, 48 h; series mostly up to 57.5 µM
Outline: as §2

[11] = at 44.8 µM (top of the series) unless noted

| Structure (SMILES) | Potency [1] | Potency [2] | Potency [3] | Potency [4] | outcome [5, 11] | Potency [6] | Potency [7] | Potency [8] | Potency [9] | Potency [10] | outcome ([5]; at 9.27 µM (top of the series)) | outcome ([5]; at 44.8 µM (top of the series)) | activity change, negative = cytotoxicity [8] | activity change, negative = cytotoxicity [9] | activity change, negative = cytotoxicity [10] |
| --- | --- | --- | --- | --- | --- | --- | --- | --- | --- | --- | --- | --- | --- | --- | --- |
| O=c1cc(O)c(Cl)c[nH]1 | inactive | inactive | inactive | inactive | inactive | inactive | inactive and 8.33 µM (active) | inactive | inactive | inactive |  |  |  |  |  |
| Cn1nnc2c(C(N)=O)ncn2c1=O | inactive | inactive | inactive | inactive | inactive | inactive | inactive | inactive | inactive | inactive |  |  |  |  |  |
| O=P(O)(O)C(O)(Cc1cccnc1)P(=O)(O)O | inactive | inactive | inactive | inactive | inactive | inactive | inactive | inactive | inactive | inactive |  |  |  |  |  |
| C#CCN[C@@H]1CCc2ccccc21 | inactive | inactive | inactive | inactive | inactive | inactive | inactive | inactive | inactive | inactive |  |  |  |  |  |
| NC(=O)N1c2ccccc2CC(=O)c2ccccc21 | inactive | inactive | inactive | 6.68 µM (active) and inactive | inactive | inactive | inactive | inactive | inactive | inactive |  |  |  |  |  |
| CCn1cc(C(=O)O)c(=O)c2cc(F)c(N3CCN(C)CC3)cc21 | inactive | inactive | inactive | inactive | inactive [at 17.4 µM] | inactive | inactive | inactive | inactive | inactive |  |  |  |  |  |
| CNS(=O)(=O)Cc1ccc2[nH]cc(CCN(C)C)c2c1 | inactive | inactive | inactive | inactive | inactive | inactive | inactive | inactive | inactive | inactive |  |  |  |  |  |
| CNS(=O)(=O)CCc1ccc2[nH]cc(C3CCN(C)CC3)c2c1 | inactive | inactive | inactive | inactive | inactive | inactive | inactive | inactive | inactive | inactive |  |  |  |  |  |
| CCN(CC)CC#CCOC(=O)C(O)(c1ccccc1)C1CCCCC1 (configuration not stated) | inactive | inactive | inactive | inactive | inactive | inactive | inactive |  |  |  |  |  |  |  |  |
| CC(=O)[C@H]1CC[C@H]2[C@@H]3CCC4=CC(=O)CC[C@]4(C)[C@H]3CC[C@]12C | inactive | inactive | inactive |  |  |  |  |  |  |  |  |  |  |  |  |
| CC(C(=O)O)c1ccc2c(c1)CC(=O)c1ccccc1S2 (configuration not stated) | inactive | inactive | inactive | inactive | inactive | inactive | inactive | inactive | inactive | inactive |  |  |  |  |  |
| CC(N)C12CC3CC(CC(C3)C1)C2 (configuration not stated) | inactive | inactive | inactive | inactive | inactive | inactive | inactive | inactive | inactive | inactive |  |  |  |  |  |
| CNNCc1ccc(C(=O)NC(C)C)cc1 | inactive | inactive | inactive | inactive | inactive | inactive | inactive | inactive | inactive | inactive |  |  |  |  |  |
| Cc1nnc(C(=O)NC(C)(C)c2nc(C(=O)NCc3ccc(F)cc3)c(O)c(=O)n2C)o1 | inactive | inactive | inactive | inactive | inactive | inactive | inactive | inactive | inactive | inactive |  |  |  |  |  |
| Cc1cc(NS(=O)(=O)c2ccc(N)cc2)no1 | inactive | inactive | inactive | inactive | inactive | inactive | inactive |  | inactive | inactive |  |  |  |  |  |
| N[C@@H](C(=O)N[C@@H]1C(=O)N2C(C(=O)O)=C(Cl)CS[C@H]12)c1ccccc1 | inactive | inactive | inactive | inactive |  | inactive | inactive |  |  |  | inactive | inactive | 7.76% [at 11.6 µM] (inactive) | 16.8% [at 11.6 µM] (inactive) | 2.82% [at 11.6 µM] (inactive) |
| CCCOc1ccc(C(=O)OCCN(CC)CC)cc1N | inactive | inactive | inactive | inactive | inactive | inactive | inactive | inactive | inactive | inactive |  |  |  |  |  |
| CC1=C(C(=O)O)N2C(=O)[C@@H](NC(=O)C(N)c3ccccc3)[C@H]2SC1 (some centres not stated) | inactive | inactive | inactive | inactive | inactive | inactive | inactive |  |  |  |  |  |  |  |  |
| CCc1cc(C(N)=S)ccn1 | inactive | inactive | inactive | inactive | inactive | inactive | inactive |  | inactive | inactive |  |  |  |  |  |
| C[C@@H](NCCCc1cccc(C(F)(F)F)c1)c1cccc2ccccc12 | inactive | inactive and 29.9 µM (active) | inactive | inactive | inactive | inactive |  |  |  |  |  |  |  |  |  |
| CCOc1cc(N)c(Cl)cc1C(=O)NCC1CN(Cc2ccc(F)cc2)CCO1 (configuration not stated) | inactive | inactive | inactive | inactive | inactive | inactive | inactive | inactive | inactive | inactive |  |  |  |  |  |

Source: PubChem BioAssay (NCATS)
